# Only some compounds are listed: those with a hit (about 4% of all), similar ones and a draw of the others.
# TRHR enhancer: qHTS for Small Molecule Agonists and Allosteric Enhancers of Human TRH Receptor: Primary Screen for Enhancers | TRHR cells, fluo-8 calcium fluorescence, EC20 TRH enhancement | enhancement, % at 2 µM | actives 0.66% (n = 360,000) | AID 493056, 2011; in the data active = enhancement above about 30%; note: 0% is about no effect
#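 Enhancer read-out: after compound pinning and an initial kinetic agonist-mode read, an EC20 of TRH (10 nM final) was injected and fluo-8 calcium signal (Ex 480/Em 530) followed at 1 s/cycle for 100 cycles in TRHR-expressing cells.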
# Glioma ERSR ind: qHTS for Inducers of the Endoplasmic Reticulum Stress Response (ERSR) in Human Glioma: qHTS; U87-MG GRP78 promoter luciferase reporter, 16 h; Potency, µM, for inactives: at the highest dose activation, most hits filed as activators; actives 0.02% (n = 420,000); AID 602332, 2012; active = well fitted activation curve with a large enough effect; note: potency is the fitted concentration of half-maximal effect; series mostly up to about 76 µM; % of control where 0% means no effect; nearly all actives have a fitted effect of over 35% in size
#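 Stably transfected U87-MG human glioma cells carrying a GRP78-based luminescent sensor were seeded at 1000 cells/well, pin-dosed with compounds and incubated 16 h. Luciferase reagent was then added, and end-point luminescence was read after 10 min at room temperature.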
# D1 PAM: Potentiators of Human D1 Dopamine Receptor: qHTS | actives 0.036% (n = 360,000) | HEK293 TREx D1 cells, calcium flux, dopamine EC20 potentiation | D(1A) dopamine receptor (Homo sapiens), P21728 | potentiation, % at 10 µM; in the data active = potentiation above about 30%; note: 0% is about no effect
# Target sequence (P21728 whole entry, looked up): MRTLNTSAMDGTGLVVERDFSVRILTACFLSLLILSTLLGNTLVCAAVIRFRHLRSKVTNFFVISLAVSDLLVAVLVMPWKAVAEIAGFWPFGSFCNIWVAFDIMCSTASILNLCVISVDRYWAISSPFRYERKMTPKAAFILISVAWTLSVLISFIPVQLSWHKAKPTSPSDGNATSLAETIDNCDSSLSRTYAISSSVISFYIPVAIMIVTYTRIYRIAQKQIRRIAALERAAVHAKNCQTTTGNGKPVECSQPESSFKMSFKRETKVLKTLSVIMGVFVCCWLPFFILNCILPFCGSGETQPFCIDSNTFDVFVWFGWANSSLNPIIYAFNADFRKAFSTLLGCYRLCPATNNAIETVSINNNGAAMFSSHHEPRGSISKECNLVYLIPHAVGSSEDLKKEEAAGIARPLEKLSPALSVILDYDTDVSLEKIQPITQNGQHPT
# D1 agonist: Allosteric Agonists of the Human D1 Dopamine Receptor: qHTS; HEK293 T-REx D1 cells, calcium flux, agonist mode; AID 504660, 2011; actives 1% (n = 360,000); activation, % at 2 µM; note: 0% is about no effect
#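 Inducible HEK293 T-REx D1 cells, force-coupled to calcium signalling, were plated at 4000 cells/well with tetracycline and held overnight at 30 C. After no-wash calcium dye loading, compound-evoked calcium rise over 180 s flagged agonists.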
# D1 antagonist: Antagonist of Human D 1 Dopamine Receptor: qHTS; actives 3.2% (n = 360,000); D(1A) dopamine receptor (Homo sapiens), P21728; AID 504652, 2011; activity change, negative = inhibition, % at 10 µM; HEK293 TREx D1 cells, calcium flux, dopamine EC80; active compounds read low; in the data active = activity change below about -30%; note: % is set by controls: 0 for no effect and ±100 for the full control effect
#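 Kinetic fluorescence of a calcium dye serves as the read-out. D1-expressing Hek293 Trex cells, induced overnight at 30 C, are exposed to compound for 180 s before an EC80 dopamine addition, then read 180 s further.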
# TRHR agonist: qHTS for Small Molecule Agonists and Allosteric Enhancers of Human TRH Receptor: Primary Screen for Agonists | activation, % at 2 µM | AID 493084, 2011 | TRHR cells, calcium flux fluo-8, FDSS agonist mode | actives 0.18% (n = 360,000) | Thyrotropin-releasing hormone receptor (Homo sapiens), P34981; note: 0% is about no effect
#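 Agonist-mode FDSS calcium read (Ex 480/Em 530, 1 s cycles) in 1536-well TRHR cells with fluo-8 dye, after 10-cycle baseline and 23 nL compound addition; TRH at EC20 (10 nM final) added afterwards for the enhancer phase.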
# * = called active by the depositor; . = not tested or not shown. Cut-off read from the data, not from the text of the source, unless noted: active = activation above about 30%; inactive = the rest.
SMILES,TRHR enhancer,Glioma ERSR ind,D1 PAM,D1 agonist,D1 antagonist,TRHR agonist
CCOc1ccccc1Nc1ncccc1C(=O)O,3.2,-1.8%,-4.2,1.6,-4.6,0.8
COC(=O)/C=C(\C)NC(=O)c1ccc(F)cc1,34.4*,0.3%,3.8,4.6,-6.5,0.1
COc1ccc(-c2cn[nH]c2C)cc1,30.8*,-2.2%,-0.1,-0.6,-36.5*,-1.2
CN(C)S(=O)(=O)c1ccc(NC(=O)COC(=O)C2COc3ccccc3O2)cc1 (configuration not stated),-4.1,-7.8%,-4.2,1.2,-93.7*,-0.4
O=C1Cc2cc(CCN3CCN(c4nsc5ccccc45)CC3)c(Cl)cc2N1,-1.3,-11.7%,-3.1,-1.3,-83.8*,-0.3
CC(C)Cn1cc(C(=O)NCCCN2CCC(C)CC2)c2c3ccccc3n(C)c2c1=O,.,-1.8%,.,.,.,.
O=C(O)CCCNS(=O)(=O)c1cccs1,15.8,-1.4%,-7.5,1.5,-58.3*,0.4
CCN1/C(=C/c2ccc3cc(C)cc(C)c3[n+]2CC)Sc2cc(C)ccc21,35.1*,-14.5%,-0.2,10.9,-16.9,20.7
CC(=O)Nc1ccc(Sc2ccc([N+](=O)[O-])o2)cc1,.,-13.4%,.,.,.,.
CC(C)c1ccc(S(=O)(=O)N2CCN(CC(=O)Nc3ccc4c(c3)OCO4)CC2)cc1,-3.2,-4.4%,-5.7,5.5,-30.4*,1.6
COc1ccc(Nc2oc(COc3ccc(Cl)cc3)nc2C#N)cc1,-0.8,-12.8%,-4.4,-0.9,0.3,-0.4
CCCc1nc2c(s1)CCc1onc(-c3ccc(Cl)cc3)c1-2,-2.9,-3.5%,0.8,6.1,6.1,0.2
Cc1cc(C(=O)N/N=C/c2ccc(-c3cccc(Cl)c3)o2)n[nH]1,-1.5,0.8%,0.5,66.2*,19.0,0.3
Cn1c(Oc2ccc(F)cc2)c(C=O)c2ccccc21,-1.9,-2.2%,-2.2,2.2,7.3,2.6
CCn1c(SCC(=O)NCCOC)nc2sc(C)c(C)c2c1=O,4.3,.,-7.6,2.4,2.3,-1.1
CCOc1ccc(OCC)c(S(=O)(=O)n2cnc(C)c2)c1,32.0*,-4.3%,-0.6,-0.5,3.0,-0.4
CN1CCC(N(C)C(=S)Nc2ccc(F)cc2)CC1,1.9,-1.2%,-2.9,2.5,-8.0,-0.5
CCOC(=O)c1c(S(=O)(=O)NCCc2ccco2)c(C)n(C)c1C,-14.4,-3.3%,-7.8,-1.2,-0.7,0.0
O=C(NCCNC(=O)c1ccc(Br)o1)c1ccc(Br)o1,37.6*,-0.8%,1.2,14.3,5.0,2.7
COc1ccc(Cl)cc1NC(=O)N1CCN(C2CCCCC2)CC1,36.2*,1.3%,4.0,2.6,-0.1,1.0
O=C(c1ccccc1)c1ccc(NCCCn2ccnc2)c([N+](=O)[O-])c1,11.5,3.6%,-11.5,15.3,-35.5*,-0.6
CN(C)C(=O)N1CCN(C(=O)c2ccccc2Sc2ccccc2C#N)CC1,-4.1,8.8%,-0.1,4.2,14.2,-0.2
Cc1ccnc(SCC(=O)Nc2sc3c(c2C#N)CCCC3)n1,3.8,-5.0%,-7.0,16.4,-32.8*,0.1
COc1ccc(CCNC(=O)C/C(C)=N/NC(=O)c2ccc(Cl)cc2Cl)cc1OC,0.7,4.5%,-3.9,5.0,18.6,-0.3
